Consider 40 molecules from PubChem BioAssay (NCATS).

Active and inactive are the calls of the source. Calls come from the whole dose curve.

This assay can be described thus: Cell Proliferation Assay Versus the ED40515 IL2 Dependent ATL cell lines (AID 1053195). As to conditions: ED40515 IL2-dependent ATL cells. The text has this: Adult T-cell leukemia (ATL) develops in individuals infected with human T-cell lymphotropic virus-1 (HTLV-1). Clinically, ATL is subclassified into four subtypes: smoldering, chronic, lymphomatous, and acute. Two autocrine loops (IL-2/IL-2Ralpha and IL-15/IL-15Ralpha) and one paracrine stimulation loop that involves IL-9 expression by ATL cells and IL-9Ralpha expression on monocytes are required to maintain viability and proliferation in the smoldering and chronic forms of the disease. These assays examined the differential response profiles for the MIPE library of approved and investigational drugs versus an IL2 dependent and independent matched ATL cell line, with the current submission examining the differential response profiles for drugs on an IL2 dependent matched ATL cell line.
Plate log growing ED40515 +IL2 cells: 1000cells/ well in 5uL phenol red free RPMI +5% FBS +1x p/s, Glutamine using 1536 well white griener tissue culture plates and multidrop cassette acoustic dispensing Columns 1 and 3 DMSO Columns 2 and 4, 9.2 uM Bortezomib Incubate 48 hours for celltiter glo 37C with 5%CO2 and 95% humidity with low evaporation lids Dispense 3 uL per well of cell titer glo with multidrop Incubate for 15 minutes at RT Read on VL/2 using Luminesence Wheel (Filter A)
For `Cc1ccnc(NS(=O)(=O)c2ccc(NC(=O)Nc3ccc(S(=O)(=O)Nc4nccc(C)n4)cc3)cc2)n1`, the Potency was 23.5 µM (active). Regarding `Cc1cc(Nc2nc(N[C@@H](C)c3ncc(F)cn3)ncc2Cl)n[nH]1`, the Potency is 0.662 µM (active). Regarding `COc1cc2nccc(Oc3ccc(NC(=O)NC4CC4)c(Cl)c3)c2cc1C(N)=O`, the Potency was 20.9 µM (active). In the case of `O=C(O)[C@@H](c1ccc(OCc2ccc3ccccc3n2)cc1)C1CCCC1`, the Potency is 26.4 µM (active). Regarding `Cc1cc([C@@H](C)Nc2ccccc2C(=O)O)c2nc(N3CCOCC3)cc(=O)n2c1`, the Potency was 1.05 µM (active).

Regarding `O=C1[C@H](Cc2ccc(O)cc2)N2C(=O)CCN(C(=O)NCc3ccccc3)[C@H]2CN1Cc1cccc2ccccc12`, the Potency was 8.33 µM (active). As for `CNC(=O)c1ccc(N2C(=S)N(c3ccc(C#N)c(C(F)(F)F)c3)C(=O)C2(C)C)cc1F`, the Potency is 16.6 µM (active).

As to `Nc1nc2[nH]cc(CCc3ccc(C(=O)N[C@@H](CCC(=O)O)C(=O)O)cc3)c2c(=O)[nH]1`, the Potency is 0.0296 µM (active). `C[C@@H]1CN(Cc2ccc(F)cc2)[C@@H](C)CN1C(=O)c1cc2c(C(=O)C(=O)N(C)C)cn(C)c2cc1Cl`: the Potency is 16.6 µM (active).

On to `O=C(Nc1nc2ccccc2n1CCN1CCOCC1)c1cccc([N+](=O)[O-])c1`, for which the Potency is 10.5 µM (active). In the case of `O=C(OCC#CCSc1nnc(-c2ccc3ccccc3c2)o1)c1cc2ccccc2s1` it was 11.8 µM (active).

On to `CN(C)c1ccc(C2Nc3ccc4ccccc4c3C3=C2C(=O)CC(C)(C)C3)cc1Br` (stereo not given), for which the Potency was 14.8 µM (active). With `CCOC(=O)C1=C[C@@]2(CC)CCCN3CCc4c(n1c1ccccc41)[C@H]32`, the Potency is 9.5 µM (active). Consider `CS(=O)(=O)Oc1ccc2c(NC(N)=O)c(C(=O)c3ccc(Cl)cc3Cl)oc2c1`, for which the Potency was 16.6 µM (active). With `O=C(O)CCc1ccc(NCc2cccc(Oc3ccccc3)c2)cc1`, the Potency was 0.0833 µM (active).

Take `CCN(c1ccccc1)c1cc(NC)[n+](C)c(C)n1`: the Potency was 18.7 µM (active). In the case of `S=C(NCc1ccc2c(c1)OCO2)N1CCN(c2ncnc3c2oc2ccccc23)CC1`, the Potency was 0.0662 µM (active). With `Nc1nccc(-c2ccc3noc(-c4ccc(Cl)cc4)c3c2)n1`, the Potency is 23.5 µM (active).

On to `Cc1c(CN2CCN(C(=O)C(C)C)CC2)sc2c(N3CCOCC3)nc(-c3cnc(N)nc3)nc12`, for which the Potency was 1.66 µM (active). On to `CCOc1cc(N2CCC(O)CC2)ccc1Nc1ncc2c(n1)N(C)c1ccccc1C(=O)N2C`, for which the Potency was 11.8 µM (active).

For the molecule `Clc1ccc(Nc2nnc(Cc3ccncc3)c3ccccc23)cc1`, the Potency is 37.2 µM (active).

As to `CC(C)c1onc(-c2c(Cl)cccc2Cl)c1COc1ccc(/C=C/c2cccc(C(=O)O)c2)c(Cl)c1`, the Potency is 20.9 µM (active). In the case of `COc1ccc(C2=N[C@H](c3ccc(Cl)cc3)[C@H](c3ccc(Cl)cc3)N2C(=O)N2CCNC(=O)C2)c(OC(C)C)c1` it was 20.9 µM (active). As to `C[C@@H]1C[C@H]2[C@@H]3CCC4=CC(=O)C=C[C@]4(C)C3(F)[C@@H](O)C[C@]2(C)[C@@]1(O)C(=O)CO` (stereo not given in full), the Potency is 2.64 µM (active). For `CCN(CC)CCCC(C)Nc1nc(C)cc(Nc2ccc3nc(C)cc(N)c3c2)n1` (stereo not given), the Potency is 18.7 µM (active). `CCC(C)(C)C(=O)O[C@H]1C[C@@H](C)C=C2C=C[C@H](C)[C@H](CC[C@@H]3C[C@@H](O)CC(=O)O3)[C@H]21`: the Potency was 3.17 µM (active). In the case of `CCCc1nn(C)c2c(=O)[nH]c(-c3cc(S(=O)(=O)N4CCN(C)CC4)ccc3OCC)nc12` it was 37.2 µM (active). In the case of `Cc1cnc(Nc2ccc(OCCN3CCCC3)cc2)nc1Nc1cccc(S(=O)(=O)NC(C)(C)C)c1` it was 20.9 µM (active). Turning to `CC1(C)SCCN(S(=O)(=O)c2ccc(OCC#CCO)cc2)[C@@H]1C(=O)NO`, the Potency is 23.5 µM (active). Then `NC(=O)C1CCCc2c1[nH]c1ccc(Cl)cc21` (stereo not given), with 33.2 µM (active). Then `COCC(=O)NCC=Cc1ccc2ncnc(Nc3ccc(Oc4ccc(C)nc4)c(C)c3)c2c1`, with 4.69 µM (active); and `C#Cc1cccc(Nc2ncnc3cc(OCCOC)c(OCCOC)cc23)c1`, with 9.35 µM (active); and `OC[C@H](Cc1ccccc1)Nc1nc(Oc2ccc3c(c2)CCC3)nc2c1ncn2Cc1ccc(-c2ccccc2)cc1`, with 13.2 µM (active).

With `Cc1ccc2c(c1)C(=O)[C@@]1(O)CCN(c3ccccc3)C1=N2`, the Potency is 13.2 µM (active). Regarding `CCCS(=O)(=O)Nc1ccc(F)c(C(=O)c2c[nH]c3ncc(Cl)cc23)c1F`, the Potency was 16.6 µM (active).

`C[C@H](NC(=O)Cc1cc(F)cc(F)c1)C(=O)N[C@@H]1C(=O)N(C)c2ccccc2-c2ccccc21`: the Potency is 20.9 µM (active). As to `Cn1cnc2c(F)c(Nc3ccc(Br)cc3Cl)c(C(=O)NOCCO)cc21`, the Potency is 16.6 µM (active). In the case of `CCC(C)n1ncn(-c2ccc(N3CCN(c4ccc(OC[C@H]5CO[C@](Cn6cncn6)(c6ccc(Cl)cc6Cl)O5)cc4)CC3)cc2)c1=O` (stereo not given in full) it was 1.32 µM (active); in that of `COc1ccc(CC2=NN3C([C@@H](CCc4ccccc4)[C@@H](C)O)=NC(C)C3C(=O)N2)cc1OC` (stereo not given in full), 10.5 µM (active); in that of `Cn1cc(-c2ccc3nnc(C(F)(F)c4ccc5ncccc5c4)n3n2)cn1`, 7.43 µM (active).
